We go through 17 compounds from PubChem BioAssay.

A word on the inhibition: it is the drop in the measured response relative to a control, in per cent.

Structures are written as SMILES. Calls of active or inactive are those of the source. The rule behind the calls is not given here.

For the experiment, the target named is Pantothenate synthetase (Mycobacterium tuberculosis (strain ATCC 25618 / H37Rv)) (UniProt P9WIL5). Description: Coupled enzyme confirmation of inhibitors against recombinant Mtb PanC (AID 375).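 Note: 0% = full reaction with vehicle and 100% = no enzyme background.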 As to conditions: coupled enzyme assay; at 10 µM, active compounds read high.
Chain of Pantothenate synthetase (Mycobacterium tuberculosis (strain ATCC 25618 / H37Rv)) (P9WIL5 whole entry, looked up): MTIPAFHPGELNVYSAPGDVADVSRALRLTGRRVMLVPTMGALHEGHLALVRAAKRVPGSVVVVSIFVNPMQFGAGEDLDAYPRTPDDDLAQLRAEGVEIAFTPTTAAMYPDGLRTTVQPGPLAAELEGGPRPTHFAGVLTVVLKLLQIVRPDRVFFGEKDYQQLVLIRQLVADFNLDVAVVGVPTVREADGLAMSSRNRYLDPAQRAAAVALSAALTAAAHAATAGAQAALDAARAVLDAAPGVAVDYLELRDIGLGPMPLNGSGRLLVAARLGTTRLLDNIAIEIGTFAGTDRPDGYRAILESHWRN
For the compound `CC(C)COc1ccc(-c2nnn(CC(=O)N3CCCC3)n2)cc1`, the inhibition was 0% (inactive).

Turning to `Cc1sc2c(c1C)CN(C1CC(C)(C)NC(C)(C)C1)CN2C(=O)c1ccco1`, the inhibition was 7% (inactive).

As to `O=C(CS(=O)(=O)c1cn(Cc2ccc(Cl)cc2)c2ccccc12)N1CCCC1`, the inhibition was 6% (inactive).

Consider `CCOC(=O)C1CCN(c2c(NCCN3CCN(c4ccccc4)CC3)c(=O)c2=O)CC1`, for which the inhibition was 0% (inactive).

Consider `CCOC(=O)c1[nH]c(C)c(C(=O)NCC2CCCO2)c1C` (configuration not stated), for which the inhibition is 0% (inactive).

On to `CCCC1Cc2c(sc3ncnc(N)c23)CO1` (configuration not stated), for which the inhibition is 0% (inactive).

As to `O=C(c1cccs1)N1CCc2ccccc21`, the inhibition was 0% (inactive).

On to `CCCCn1c(SCc2ccc(Cl)cc2)nc2c1c(=O)[nH]c(=O)n2C`, for which the inhibition was 6% (inactive).

Turning to `O=C(OCC(=O)c1ccc[nH]1)c1ccc(S(=O)(=O)N2CCCCC2)cc1`, the inhibition was 1% (inactive).

On to `Cc1cc2c(cc1C)-c1nnnn1C(C)(C)C2`, for which the inhibition is 4% (inactive).

On to `O=C(NC1=NCCS1)c1ccc2c(c1)C(=O)N(Cc1ccco1)C2=O`, for which the inhibition was 0% (inactive).

With `COC(=O)C(C#N)C(=C1C(=O)CC(C)(C)CC1=O)c1ccc(O)cc1` (configuration not stated), the inhibition was 0% (inactive).

For the compound `COc1cccc(-c2nnc(NC(C)=O)o2)c1`, the inhibition is 0% (inactive).

Take `CCC(=O)Nc1c(C#N)c2nc3ccccc3nc2n1-c1ccccc1C`: the inhibition was 16% (inactive).

For `Cc1noc(C)c1S(=O)(=O)N1CCCC(C(=O)NCCc2ccc(Cl)cc2)C1` (configuration not stated), the inhibition was 3% (inactive).

As for `CCOc1ccc(-n2cc(C(=O)N3CCN(C)CC3)c3cc(OC)c(OC)cc3c2=O)cc1`, the inhibition was 0% (inactive).

Turning to `CCCCCCNS(=O)(=O)c1ccc(Cl)s1`, the inhibition was 2% (inactive).
